Bioassay records deposited in PubChem BioAssay by National Center for Advancing Translational Sciences (NCATS).
KB-V1 cytotox: KB-V1 MDR subline cytotoxicity; KB-V1 MDR cells viability, CellTiter-Glo, 72 h; Potency, µM (doses to about 46.1 µM), usual class: cytotoxic; 400,000 compounds, 3.4% hits; AID 1347076; also: potency is read from the fitted curve at half-maximal effect; % is scaled to controls: 0 for no effect and ±100 for the full control effect; nearly all actives have a fitted effect of over 60% in size
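Compound-treated KB-V1 multidrug-resistant cells, 72 h, 37 degrees C; viability by CellTiter-Glo. Fitted qHTS curves give the values.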
IL1B secr inh: blocks inflammasome-driven IL-1 beta release. THP-1 LPS/ATP IL-1B secretion, AlphaLISA, 16 h; active compounds read low. activity change, % at 57.5 µM. 360,000 compounds, 4.7% hits. AID 743279; in the data active = activity change below about -50%; inconclusive = mostly about -30% to -49%; also: % is scaled to controls: 0 for no effect and ±100 for the full control effect
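Secreted IL-1B measured by AlphaLISA bead assay after 16 h compound exposure of THP-1 cells; compounds (final up to 57.5 uM) added 1 h before LPS (250 ng/mL) and ATP (1.25 mM) stimulation; lower signal means less secretion.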
KB-3-1 tox: KB-3-1 parental cell cytotoxicity. KB-3-1 viability, CellTiter-Glo ATP luminescence, 72 h. Potency, µM (doses to about 46.1 µM), actives largely listed as cytotoxic. 400,000 compounds, 1.4% hits; also: potency is read from the fitted curve at half-maximal effect; % is scaled to controls: 0 for no effect and ±100 for the full control effect; nearly all actives have a fitted effect of over 60% in size
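Luminescent ATP read-out (CellTiter-Glo) measures survival of drug-naive KB-3-1 cells after 72 h compound exposure at 37 °C. Titration series was screened from lowest to highest concentration, with DMSO vehicle plates as background controls.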
SW480 rereplic: inducers of DNA re-replication in SW480 colon cancer cells. 340,000 compounds, 1.8% hits. SW480 DNA re-replication, Hoechst DNA content imaging, 48 h. Potency, µM (top dose mostly 46.1 µM), without a hit: at the highest dose re-replication activation, usual class: activators; also: potency is read from the fitted curve at half-maximal effect; % of control where 0% means no effect; nearly all actives have a fitted effect of over 55% in size
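Per well, 250 cells were exposed to pinned compound for 48 hr. Nuclear DNA was visualised with Hoechst (40 min, 37 C) and total object intensity recorded by fluorescence scanning.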
MCF10A rerep: induces DNA re-replication in MCF 10a normal breast cells | Potency, µM (doses to about 46.1 µM), without a hit: top-dose activity, positive = re-replication, most hits filed as activators | 350,000 compounds, 2.9% hits | AID 624296 | MCF 10A DNA re-replication, Hoechst nuclear intensity, 48 h; also: potency is read from the fitted curve at half-maximal effect; % of control where 0% means no effect; nearly all actives have a fitted effect of over 50% in size
Numbers without * were called inactive; i = inactive; ? = inconclusive; . = no result shown. Sampled rows, rich in hits. Any-hit rate of the full collection: about 9.9%. Unless noted, calls follow the shape of the dose curve; as a rule, active = well fitted curve in the direction sought with a large enough effect; inconclusive = small, poorly fitted or top-dose-only effect, or another doubt; inactive = no such curve, though single readings can be large; an effect the other way counts as inactive or inconclusive.

SMILES	KB-V1 cytotox	IL1B secr inh	KB-3-1 tox	SW480 rereplic	MCF10A rerep
C=CCN(c1ccccc1OC)S(=O)(=O)c1cccc(C(=O)OC2CCOC2=O)c1 (stereo not given)	i	20.7	i	-1.3%	-26.9%
COc1ccc(NC(=O)c2cccc(-n3c(C)ccc3C)c2)c(OC)c1	?	-60.8*	?	?	?
CCn1ccnc1CN(C)Cc1cn(-c2ccccc2)nc1-c1ccc(OC)cc1F	i	-74.2*	i	29.8%	12.6%
O=C1C(=Cc2cccn2-c2ccccc2)C(=O)c2ccccc21	i	10.8	i	18.4µM*	9.4%
Cc1cc(/C=N/n2cnnc2)c(C)n1-c1cccc(Cl)c1	?	-0.6	i	-5.8%	3.7%
CCOc1ccc(C2CC(=O)Nc3c2c(=O)[nH]c2ncnn32)cc1 (stereo not given)	i	.	i	.	.
O=C(Nc1ccccc1)C(=O)Nc1ccc2c(c1)N(C(=O)C1CC1)CCC2	?	-12.4	23.1µM*	?	?
CCN(CC)C(=O)c1ccc2nc3ccccc3nc2c1	16.4µM*	-6.7	5.8µM*	5.17µM*	?
COc1cccc(C(=O)CN2C3=NCCCN3c3ccccc32)c1	i	-4.2	i	-2.3%	-1.5%
COc1cc(/C=C2\COC/C(=C\c3ccc(O)c(OC)c3)C2=O)ccc1O	i	-100.3*	i	7.31µM*	5.8µM*
Cc1ccc(C(=O)Nc2ccc(S(=O)(=O)N3CCOCC3)cc2)cc1	i	-15.4	i	-3.8%	-50.8%
CCc1cccc(CC)c1-n1c(SCC(=O)N2CCc3ccccc3C2)nnc1-c1cccnc1	?	-57.8*	?	-0.4%	23.7%
CNC(=O)CC12CC3CC(CC(C3)C1)C2	i	4.9	i	-5.8%	-0.9%
CCCOc1ccc(OC(=O)c2sc3ncn(Cc4cccc(F)c4)c(=O)c3c2C)cc1	i	.	i	.	.
COc1ccccc1/C=C/C(C)=O	i	-14.3	i	0.1%	-14.0%
COc1ccc(N/C=C(\C#N)c2nc3ccccc3n2C)c(OC)c1	20.6µM*	-9.4	i	17.0%	?
Oc1ccc(-c2nc(-c3ccc(O)c(O)c3)cs2)cc1	2.06µM*	0.0	0.517µM*	1.46µM*	?
CC1=C(C(=O)NCc2ccccc2C)C2(CCCCCC2)OC1=O	i	.	i	.	.
Fc1ccc(Nc2c(-c3ccco3)nc3ccccn23)cc1	i	-63.8*	i	0.0%	-3.2%
CNCCCCOc1ccccc1-c1ccccc1	?	?	?	?	24.6%
CCN(CC)CCCN(C(=O)c1ccco1)c1nc(-c2ccc(Cl)cc2)cs1	i	-67.4*	i	?	17.4%
CCOc1ccc(NS(=O)(=O)c2ccc(C(=O)N(C)C)s2)cc1	i	.	i	.	.
CC1(C(=O)NS(=O)(=O)c2ccc3c(c2)CCO3)CCN1C(=O)CCC1CCCC1 (stereo not given)	i	29.1	i	.	.
O=C(c1ccc(CSc2nc3ccncc3n2Cc2ccccc2F)cc1)N1CCCCCC1	i	.	i	.	.
Clc1ccc2c(c1)-c1ccccc1C1=NCCN12	8.2µM*	-103.5*	10.3µM*	.	.
SMILES	KB-V1 cytotox	IL1B secr inh	KB-3-1 tox	SW480 rereplic	MCF10A rerep
Cc1ccc2cc3cc(C(=O)N4CCN(c5ccccc5)CC4)sc3nc2c1	?	.	i	.	.
Cc1cc(-c2ccc(/C=N/n3cnnc3)o2)c(C)c([N+](=O)[O-])c1	i	-70.5*	i	-12.3%	0.7%
O=C(Cn1nc([N+](=O)[O-])nc1Br)NC(c1ccccc1)c1ccccc1	i	?	i	?	?
CC(C)NCC(O)(c1ccc(Cl)cc1)c1ccc(Cl)cc1	i	-83.6*	i	15.9%	6.9%
Cn1c(SCc2nn[nH]n2)nc2c1c(=O)n(Cc1ccccc1Cl)c(=O)n2C	i	3.5	i	1.6%	-3.7%
C=CCN(c1ccc(OC)cc1)S(=O)(=O)c1ccc(Cl)c(C(=O)OCC(=O)c2c(N)n(C)c(=O)n(C)c2=O)c1	16.4µM*	-7.9	i	-6.5%	15.0%
CNc1nc(N)c([N+](=O)[O-])c(NC2CCCCC2)n1	i	52.1	i	-6.7%	-2.3%
CCCn1c(C2CCCN2c2nc(-c3cccc(Br)c3)cs2)nc2ccccc21 (stereo not given)	i	-17.1	i	4.9%	6.2%
O=C(Nc1ccccc1C(=O)N/N=C/c1ccc(F)cc1)c1ccccc1Br	25.9µM*	-3.7	i	-10.0%	4.3%
Cc1ccc(/C=C2\CCCC3=C2NC(=S)NC3c2ccc(C)cc2)cc1 (stereo not given)	16.4µM*	-16.5	?	67.1%	23.2%
Cc1nn2c(C)c(C(=O)NCc3ccco3)cnc2c1-c1ccccc1	i	.	i	.	.
CC(C)(C)c1ccc(OCCC(=O)OCC(=O)NC(=O)NC2CCCC2)cc1	i	-86.5*	i	-118.5%	?
Cc1ccccc1C(=O)Nc1ccc(N2CCCC2)cc1	?	-55.1*	?	-12.6%	0.2%
C#CCOCCOCCOCCNc1nc(N2CCN(C(=O)CCCCCCCCCCNC(=O)[C@H](CCCCN)n3cc(CCO)nn3)CC2)nc(N2CCN(C(=O)CCCCCCCCCCNC(=O)[C@H](CCCCN)n3cc(CCO)nn3)CC2)n1	i	-54.8*	i	16.8%	?
COC(=O)c1ccccc1OCC(=O)NC1CCCCC1	?	0.0	i	-3.0%	22.3%
CN(c1ccccc1)S(=O)(=O)c1ccc(Cl)c(C(=O)OCC(=O)c2c(N)n(C)c(=O)n(C)c2=O)c1	?	16.3	i	1.6%	?
COc1ccc(NC(=O)c2cc(-c3ccccn3)nc3ccccc23)c(OC)c1	i	?	i	1.4%	11.8%
CC1(C)CC2CC(C)(CN2C(=O)c2cc(-c3ccc(O)cc3)on2)C1 (stereo not given)	i	-61.6*	i	1.7%	?
CCc1ccc(-n2c(SCc3cccc(F)c3)nc3[nH]ncc3c2=O)cc1	i	.	i	.	.
Cc1ccccc1NC(=O)CC1S/C(=N/c2nccs2)N(C)C1=O (stereo not given)	i	2.7	i	-3.8%	-0.9%
COc1cccc(CNC(=O)CCn2nc(C)c3c(C)n(-c4ccccc4)nc3c2=O)c1	i	.	i	.	.
CCN(C(=O)c1cc2c(=O)[nH]c3ccc(C)cc3c2s1)c1ccc(F)cc1	i	21.5	i	?	16.4µM*
Cc1cc(=O)[nH]c(SCCOc2ccc3c(c2)CCC3)n1	i	30.7	i	1.84µM*	?
Cc1cc(C=C2C(=O)c3ccccc3C2=O)c(C)n1-c1ccccc1	i	-15.3	i	0.8%	?
